# Laboratory results taken from PubChem BioAssay (Tox21).
# Results filed as inconclusive are left out. Active and inactive are the calls of the source. Unless noted, calls come from the whole dose curve.
# Experiment: qHTS assay to identify small molecule antagonists of the vitamin D receptor (VDR) signaling pathway - cell viability counter screen (AID 743225; active = well fitted cell-killing curve with a large enough effect in the repeat runs; note: nearly all actives have a fitted effect of over 50% in size)
# Conditions: VDR-bla HEK293T viability, CellTiter-Glo luminescence, 16 h; series mostly up to 61 µM; viability change, negative = cytotoxic: at the top concentration
# Procedure, shortened: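 Same-well multiplex: following 16 h treatment of HEK 293T cells carrying a UAS-driven beta-lactamase reporter with compound and agonist (3 nM final), and a 2 h FRET substrate step, CellTiter-Glo was added and luminescence read after 30 min.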
# % is set by controls: 0 for no effect and ±100 for the full control effect.
SMILES,Potency,"viability change, negative = cytotoxic"
Cc1cc(C2(c3cc(C)c(O)cc3C)OS(=O)(=O)c3ccccc32)c(C)cc1O,inactive,–
Nc1cc(S(=O)(=O)O)cc2cc(S(=O)(=O)O)cc(O)c12,inactive,–
Nc1ccc2cc3ccccc3cc2c1,inactive,–
CNC1(C)C2CCC(C2)C1(C)C (configuration not stated),–,2.24% (inactive)
CC(=O)O[C@]1(C(C)=O)CC[C@H]2[C@@H]3C[C@H](C)C4=CC(=O)CC[C@]4(C)[C@H]3CC[C@@]21C,inactive,–
c1ccc2n[nH]nc2c1,inactive,–
CCc1ccc(C(c2ccc(CC)cc2)C(Cl)Cl)cc1,inactive,–
c1ccc2cc3c(ccc4ccccc43)cc2c1,inactive,–
CCn1c2ccccc2c2cc(N)ccc21,inactive,–
CCN(CC)C(=O)Nc1ccc(OCC(O)CNC(C)(C)C)c(C(C)=O)c1 (configuration not stated),–,-0.846% (inactive)
Cc1cc(C(C)(C)C)c(O)c(C(C)(C)C)c1,inactive,–
COc1cc(C(=S)N2CCOCC2)ccc1O,–,4.23% (inactive)
NNCCc1ccccc1,inactive,–
CC(C)(C)NC(=O)[C@@H]1CN(Cc2cccnc2)CCN1C[C@@H](O)C[C@@H](Cc1ccccc1)C(=O)N[C@H]1c2ccccc2C[C@H]1O,inactive,–
CC(C)CCOCc1ccccc1,–,9.7% (inactive)

# Experiment: qHTS assay to identify small molecule agonists of the NFkB signaling pathway - cell viability counter screen (AID 1159515); note: nearly all actives have a fitted effect of over 55% in size; note: potency is the fitted concentration of half-maximal effect
# Conditions: NFkB-bla ME-180 viability, CellTiter-Glo luminescence, 5 h; series mostly up to 61 µM; activity, negative = cytotoxic: at the top concentration
# Procedure, shortened: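 NFkB-bla ME-180 cells, 2,000/well, were plated overnight at 37 C, 5% CO2, then exposed to compounds in DMSO for 5 hr. After the bla FRET read, CellTiter-Glo was added to the same wells; luminescence was read after 30 min at room temperature.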
SMILES,"activity, negative = cytotoxic",Potency
CCc1cc(C(C)(C)C)c(O)c(C(C)(C)C)c1,8.68% (inactive),–
COC(=O)[C@H]1[C@H]2C[C@@H]3c4[nH]c5cc(OC)ccc5c4CCN3C[C@H]2C[C@@H](OC(=O)c2cc(OC)c(OC)c(OC)c2)[C@@H]1OC,1.21% (inactive),–
NCCCCCC(=O)O,-0.736% (inactive),–
CCCCCCCCCCCCCCCCCl,15.8% [at 28.5 µM] (inactive),–
CC(C)(C)NCC(O)COc1ccccc1OCC1CCCO1 (configuration not stated),1.17% (inactive),–
CC(N)=O,-1.88% [at 216 µM] (inactive),–
O=Nc1ccc(Nc2ccccc2)cc1,–,inactive
O=c1n(CC2CO2)c(=O)n(CC2CO2)c(=O)n1CC1CO1 (configuration not stated),–,inactive
CCC(=O)/C=C/C1C(C)=CCCC1(C)C (configuration not stated),11.9% (inactive),–
NC(N)=Nc1nc(CSCC/C(N)=N/S(N)(=O)=O)cs1,-3.42% (inactive),–
CC(=O)CC(C)=O,0.276% [at 78.8 µM] (inactive),–
CCCCCC(=O)O[C@]1(C(C)=O)CC[C@H]2[C@@H]3CCC4=CC(=O)CC[C@]4(C)[C@H]3CC[C@@]21C,–,inactive
CC(=O)OCC1=C(C(=O)O)N2C(=O)[C@@H](NC(=O)Cc3cccs3)[C@H]2SC1,5.17% (inactive),–
OCC(CO)N[C@H]1C[C@](O)(CO)[C@@H](O)[C@H](O)[C@H]1O,-10.4% (inactive),–
CC1COC(=O)O1 (configuration not stated),-11.4% (inactive),–
Cc1occc(=O)c1OC(=O)C(C)C,10.3% (inactive),–
C=C(C)C1CC=C(C)C(OC(C)=O)C1 (configuration not stated),-1.22% (inactive),–
Cc1scc2c1N(C(=O)CN1CCN(C)CC1)c1ccccc1NC2=O,2.2% (inactive),–
O=S(=O)(O)c1ccc2nc(-c3ccccc3)[nH]c2c1,–,13.1 µM (active)

SMILES,"activity, negative = cytotoxic",Potency
CCC[C@H](N[C@@H](C)C(=O)N1[C@H](C(=O)O)C[C@@H]2CCCC[C@@H]21)C(=O)OCC,5.41% (inactive),–
CCCCCCCCCCCC[N+](C)(C)C,–,inactive
Cc1cc(C2(c3cc(C)c(O)cc3C)OS(=O)(=O)c3ccccc32)c(C)cc1O,–,inactive
CC[C@@H](N)CO,-6.64% [at 78.8 µM] (inactive),–
Nc1cc(S(=O)(=O)O)cc2cc(S(=O)(=O)O)cc(O)c12,–,inactive
Nc1ccc2cc3ccccc3cc2c1,–,inactive
CNC1(C)C2CCC(C2)C1(C)C (configuration not stated),-20.3% (inactive),–
CC(=O)O[C@]1(C(C)=O)CC[C@H]2[C@@H]3C[C@H](C)C4=CC(=O)CC[C@]4(C)[C@H]3CC[C@@]21C,-1.25% (inactive),–
c1ccc2n[nH]nc2c1,2.78% (inactive),–
CCc1ccc(C(c2ccc(CC)cc2)C(Cl)Cl)cc1,–,inactive
c1ccc2cc3c(ccc4ccccc43)cc2c1,–,inactive
CCn1c2ccccc2c2cc(N)ccc21,–,inactive
CCN(CC)C(=O)Nc1ccc(OCC(O)CNC(C)(C)C)c(C(C)=O)c1 (configuration not stated),8.45% (inactive),–
Cc1cc(C(C)(C)C)c(O)c(C(C)(C)C)c1,-30.5% (inactive),–
COc1cc(C(=S)N2CCOCC2)ccc1O,-6.38% (inactive),–
NNCCc1ccccc1,0.329% (inactive),–
CC(C)(C)NC(=O)[C@@H]1CN(Cc2cccnc2)CCN1C[C@@H](O)C[C@@H](Cc1ccccc1)C(=O)N[C@H]1c2ccccc2C[C@H]1O,-3.56% (inactive),–
CC(C)CCOCc1ccccc1,1.08% (inactive),–
